Measurements as given in PubChem BioAssay (NCATS).
Values joined by “and” are separate entries in the source; they are usually repeats but may differ in a detail not shown here. Equal entries are not always repeated. Inconclusive results are not listed. Active and inactive are the calls of the source. Unless noted, calls come from the whole dose curve; as a rule, active = well fitted curve in the direction sought with a large enough effect; inconclusive = small, poorly fitted or top-dose-only effect, or another doubt; inactive = no such curve, though single readings can be large; an effect the other way counts as inactive or inconclusive.

Legend:
[1] = biological target: Cellular tumor antigen p53 (Homo sapiens) (UniProt P04637); assay: Primary qHTS for small molecule compounds that upregulate eGFP-tagged delta133p53alpha (in N-terminal) cells. (AID 2060322); conditions: NCI-H358 eGFP-delta133p53alpha fluorescence, 24 h; activation: active compounds read high;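 note: cells pre-induced with doxycycline then dosed without doxycycline; series mostly up to about 56 µM; 0% = DMSO vehicle and 100% = reference activator; nearly all actives have a fitted effect of over 75% in size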
Cellular tumor antigen p53 (Homo sapiens), sequence (P04637 whole entry, looked up, the tested form may be a part): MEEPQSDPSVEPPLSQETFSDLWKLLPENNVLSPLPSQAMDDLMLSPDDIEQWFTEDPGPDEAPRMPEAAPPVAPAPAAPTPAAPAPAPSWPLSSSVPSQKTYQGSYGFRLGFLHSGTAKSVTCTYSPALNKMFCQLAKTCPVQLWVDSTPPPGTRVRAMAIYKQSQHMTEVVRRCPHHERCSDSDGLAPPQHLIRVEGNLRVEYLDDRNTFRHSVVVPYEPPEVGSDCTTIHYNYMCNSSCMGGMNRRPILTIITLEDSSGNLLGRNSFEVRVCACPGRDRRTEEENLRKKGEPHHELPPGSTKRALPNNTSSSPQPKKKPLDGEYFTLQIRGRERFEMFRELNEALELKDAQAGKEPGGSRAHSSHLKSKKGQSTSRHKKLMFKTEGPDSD
In short: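 NCI-H358 cells pre-induced 24 h with 10 ng/ml doxycycline for eGFP-delta133p53alpha, plated dox-free and exposed 24 h at 37C to titrated compounds. Fixed, Hoechst-stained; gated GFP peak intensity by laser scanning cytometry, normalized to DMSO (0%) and 57.5 uM 5-azacytidine (100%).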

[2] = biological target: Cellular tumor antigen p53 (Homo sapiens) (UniProt P04637); assay: Primary qHTS for small molecule compounds that upregulate eGFP-tagged delta133p53alpha (in C-terminal) cells. (AID 2060324);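 note: 0% = DMSO wells and 100% = 57.5 µM 5-azacytidine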
In short: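 Doxycycline (100 ng/ml, 24 h) first induced the eGFP fusion in NCI-H358 C-terminal-tag cells. Washed-out cells then received titrated compounds for 24 h at 37 °C before paraformaldehyde fixation, Hoechst staining and cytometric GFP quantification.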

[3] = biological target: Aldehyde dehydrogenase, mitochondrial (Homo sapiens) (UniProt P05091); assay: qHTS for Inhibitors of the Aldehyde Dehydrogenase Family (ALDH2) Validation screens (AID 2061302; active = well fitted inhibition curve with a large enough effect; title and protocol of this record describe different tests;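 note: plate controls were DMSO vehicle for no effect and maximal DPI positive control response for full effect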)
[4] = biological target: Retinaldehyde dehydrogenase 3 (Homo sapiens) (UniProt P47895); assay: qHTS for Inhibitors of the Aldehyde Dehydrogenase Family (ALDH1A3) Validation screen (AID 2061312); note: % is set by controls: 0 for no effect and ±100 for the full control effect; nearly all actives have a fitted effect of over 45% in size
[5] = BET inhibitor-based combinations targeting novel dependencies in MECOM-rearranged (r) AML: SET-2 cell line (AID 2202231); conditions: SET-2 AML cells viability, CellTiter-Glo luminescence, 48 h; viability: active compounds read low, series mostly up to about 46 µM;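 note: plate controls were DMSO treated cells for no effect and wells without cells for full effect; nearly all actives have a fitted effect of over 35% in size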
In short: (§1)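 Viability of cells (500 per well) is scored by luminescent CellTiter-Glo at 48 hr post-dosing. Eleven-point titrations are normalized to DMSO and empty controls and reduced to AUC values.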

[6] = BET inhibitor-based combinations targeting novel dependencies in MECOM-rearranged (r) AML: OCI-AML3 cell line (AID 2202232); conditions: Potency: OCI-AML3 viability;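 note: series mostly up to about 46 µM; plate controls were DMSO vehicle wells for no effect and wells without cells for full effect; nearly all actives have a fitted effect of over 35% in size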
In short: as §1

[7] = BET inhibitor-based combinations targeting novel dependencies in MECOM-rearranged (r) AML: MV-4-11 cell line (AID 2202233);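 note: plate controls were DMSO for no effect and blank wells for full effect; nearly all actives have a fitted effect of over 45% in size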
In short: (§2)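 Using pin-tool transfer, drugs were added in 11 doses to cells (500/well), incubated 48 hr, and assessed with CellTiter-Glo. Z-AUC is a mean-centring transformation applied separately to each screened line.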

[8] = BET inhibitor-based combinations targeting novel dependencies in MECOM-rearranged (r) AML: HNT-34 cell line (AID 2202234);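 note: plate controls were vehicle wells for no effect and cell-free wells for full effect; nearly all actives have a fitted effect of over 35% in size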
In short: as §2

[9] = BET inhibitor-based combinations targeting novel dependencies in MECOM-rearranged (r) AML: UCSD-AML1 cell line (AID 2202235);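 note: series mostly up to about 46 µM; plate controls were DMSO vehicle wells for no effect and blank wells for full effect; nearly all actives have a fitted effect of over 40% in size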
In short: as §2

[10] = BET inhibitor-based combinations targeting novel dependencies in MECOM-rearranged (r) AML: AML-191 cell line (AID 2202236;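 note: plate controls were vehicle wells for no effect and wells without cells for full effect; nearly all actives have a fitted effect of over 35% in size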)
In short: as §1

[11] = BET inhibitor-based combinations targeting novel dependencies in MECOM-rearranged (r) AML: AML-194 cell line (AID 2202237;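 note: plate controls were vehicle wells for no effect and wells without cells for full effect; nearly all actives have a fitted effect of over 40% in size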)
In short: as §1

[12] = biological target: Retinaldehyde dehydrogenase 3 (Homo sapiens) (UniProt P47895); assay: qHTS for Inhibitors of the Aldehyde Dehydrogenase Family (ALDH1A3) Primary screen (AID 2061315);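 note: plate controls were DMSO vehicle for no effect and reference inhibitor for full effect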

CCCCNC(=O)NS(=O)(=O)c1ccc(C)cc1
inactive: activation [1] -35.6% and -11.9% | Potency [2] | Potency [3] | Potency [4]

CC12CC3CC(C)(C1)CC(N)(C3)C2
inactive: activation [1] -20.9% and 13.4% and -0.343% | Potency [2] | Potency [3] | Potency [4] | viability [5] 110% | Potency [6] | Potency [7] | Potency [8] | Potency [9] | Potency [10] | Potency [11]

CC(CCc1ccccc1)NCC(O)c1ccc(O)c(C(N)=O)c1 (stereo not drawn)
inactive: activation [1] 11.5% and 18% | Potency [2] | Potency [3] | Potency [4] | Potency [12]

O=C(O)C1CCNCC1
inactive: activation [1] -2.71% | Potency [2] | Potency [3] | Potency [4]

C#CCn1c(=O)c2c(ncn2C)n(C)c1=O
inactive: activation [1] -14.7% | Potency [2] | Potency [3] | Potency [4]

Nc1nnc(-c2cccc(Cl)c2Cl)c(N)n1
inactive: activation [1] 5.86% and 2.46% and -39.9% | Potency [2] | Potency [3] | Potency [4] | viability [5] 116% | Potency [6] | Potency [7] | Potency [9] | Potency [10] | Potency [11]

CS(=O)(=O)Nc1ccc([N+](=O)[O-])cc1Oc1ccccc1
inactive: activation [1] -3.95% and 5.46% and -33.6% | Potency [2] | Potency [3] | Potency [4] | viability [5] 107% | Potency [7] | Potency [8] | Potency [9] | Potency [10] | Potency [11]

CCN1CCCC1CNC(=O)c1cc(S(=O)(=O)CC)c(N)cc1OC (stereo not drawn)
inactive: activation [1] -0.505% and -9.21% and -28.2% | Potency [2] | Potency [3] | Potency [4] | viability [5] 122% | Potency [7] | Potency [8] | Potency [9] | Potency [10] | Potency [11]
